# Laboratory results from the supplement of paper PMC11417369.
# Over roughly 25,000 sequences, “ln(normalized median fluorescence intensity)” has its median near 9.7; the highest 2% begin near 11. The sample as a whole holds a higher share of the highest values than the screen did.
# System: PfAP2-HC AP2 domain (GST-tagged)
# Assay: gcPBM binding intensity (ln(normalized median fluorescence intensity)); higher = stronger DNA binding
# Summary of the method: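 An Agilent 4 × 180k array of primer-extended double-stranded 36-bp intergenic genomic probes, with negative controls, was incubated for 1 h with GST-tagged P. falciparum DNA-binding domains expressed in E. coli. Alexa488 anti-GST antibody detected bound protein, scanned at 488 nm. Binding intensity is the highest Masliner-normalised natural-log median intensity across replicate spots of either probe orientation.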
row,Sequence,gcPBM binding intensity (ln)
1,ATATAAATATAGTGTGCACACACATAATATATATAT [CACACA_site8713],10.4
2,TATATATATATATATACACACACACTAATAAAAAAA [CACACA_site8426],11
3,AGAGAATAAATATAAAGTACATATATAAATATATAT [XGTACX_site5055],9.7
4,ACAACAAAAATAAGCACACACAAATATACATACATA [CACACA_site7664],11.3
5,TTTTTTTTTTTTTTTTTTTGATTCTTATAAAAATTT [GTGCAC_negctrl_site240],8.56
6,ACCATATAAATAAACACACACACACCCATATATATA [CACACA_site2321],10.6
7,TATATATATAGACACACACACACATATATATATATA [CACACA_site9366],10.7
8,ACATCAAGCAGACACACACACACACCCACCCACCCA [CACACA_site8012],11.5
9,TATACAGACAGACACACACACATATATAAATATGTA [CACACA_site6912],10.6
10,ATAATGAAAAGGAACATACACACCCCATATAAATAT [CACACA_site3442],10.3
11,AAAGGATATAGACACACACACACATATATATATATA [CACACA_site2200],11.4
12,ATGATGTGCTTTAAAAGTACTTAAGTTATATTCTTT [XGTACX_site7127],9.7
13,TGAACATACATCAAAAGTACAAACTCGCATGTTATA [XGTACX_site3320],9.67
14,TATACGCAGAAACACACACACAAAAAAAAAAAAAAA [CACACA_site427],10.5
15,AAAAAAAACAGACACACACACATTCAATATAAAACA [CACACA_site41],11.3
16,ATATATATTATCATTGTGCACTTATTTATATACCTT,10
17,AAAATTTAAAGCATGACACACAATTATATTATGTGC [CACACA_site3435],9.76
18,TAACTTGAATGGATATGTACATATATATATATATAT [XGTACX_site5990],10
19,AATACACGCAAACACACACACACACCCACATATATA [CACACA_site638],10.8
20,CACGCGCCCGGACACACACACACACCCATATATATA [CACACA_site5251],11.3
21,AAAAAAAAAAGACACACACACACAAATACATACACA [CACACA_site6472],10.8
22,ATAAAATGAACAAACACACACACATATATATATATA [CACACA_site2402],10.9
23,TATAAATATAGACACACACACACCAAAGCGTAGCGC [CACACA_site6179],10.3
24,AATACAGACAGACACACACACAAAATAAAATACAAA [CACACA_site245],10.5
25,TTTATATTAATTTGTGTAAATGCATATGATGAGCAT [XGTACX_negctrl_site254],9.41

row,Sequence,gcPBM binding intensity (ln)
1,AAATAAATAATATGTAAACACACAAAAAATAAAAAT [CACACA_site8307],10.3
2,ATATACTTTTTTTTTTTTTTTTTAACGTTATTTATG [CACACA_negctrl_site1277],9.64
3,ATATATCTATATAGAAATGTATATATATATATGTGT [TGCATGCA_negctrl_site349],9.77
4,AATATGTTTTGTTAGGTTGGTGTTGGTAGAATGTTT [CACACA_negctrl_site1563],9.85
5,CATAAAATATAAAACACACACACATATATATATATA [CACACA_site223],10.7
6,AACATTATAAGACACACACACACATATATATATATA [CACACA_site8259],10.8
7,ATATTAAAGATATATACACACATATTTATAAATATA [CACACA_site7127],9.78
8,CATACATACAAACACACACACATATAAATACATACA [CACACA_site4625],11.2
9,TTTTTTTATATTTTTAGTACACATTGGTATATATAT [XGTACX_site4114],9.78
10,TATAAAGACACGTACACACACTAAGTATATCCAATA [CACACA_site6855],10.5
11,ATATAAGAAATAAAGAAAAATGTGTTTTTTTTTTTT [XGTACX_negctrl_site396],9.6
12,AAAAAAAGAAAAAAAACACACACAAATATAAATAAA [CACACA_site8309],10.9
13,TAAAATAAAACAAACACACACACACCCCCACAAAAA [CACACA_site3850],10.8
14,AATAACCACAGACACACACACATATAAATATAAATA [CACACA_site7631],10.9
15,AAAAAAAAAAAAAACACACACACAAAAAAAAATATA [CACACA_site1104],11.3
16,TACACAAAAATAAACACACACACATATATATATATA [CACACA_site1000],10.2
17,TCATTCATATGTTACACACACACACCCACATAAAAA [CACACA_site3245],11.2
18,TGGAAAATTATAAGGTGTACATATAAGCTATTATAT [XGTACX_site118],9.63
19,TATAATTTAAAATACACACACATATATATAATATAT [CACACA_site2000],10.1
20,ACAAGAATACACCACGCACACACACTAGAGAAAAAA [CACACA_site9276],11.6
21,ATGTGTTTCTTCAATTGTACTAAAAGGTATATATTG [XGTACX_site4608],9.63
22,ATACGTATATAATATACATGCATATATAGCACATAC [TGCATGCA_site376],9.83
23,AAATATATATATATAATACACACTAAAGTAACATAA [CACACA_site2870],10
24,TACACAAGAAAATTCACACACACACCCATATATATA [CACACA_site3879],10.7
25,AGTATACTCGGACACACACACACATATATATATATA [CACACA_site5031],11.7

row,Sequence,gcPBM binding intensity (ln)
1,ACATCAAGCAGACACACACACACACGCACACGCACA [CACACA_site6309],11.2
2,TATTTAATGTGATACTTATATTATTTTATGATTAAA [GTGCAC_negctrl_site25],9.49
3,GTTATAGAAGCATTCACACACACACCCACATACACA [CACACA_site1465],11.2
4,TATATATTAAAACACACACACATATATATATATATA [CACACA_site3787],10.1
5,AAATATAAATGGTAATACACATACACACACACATAC [XGTACX_negctrl_site459],10.5
6,ATCATAAATATAGCAACACACGGATTACATAAAATA [CACACA_site2796],9.85
7,TAGGGATTATACCACACACACATACACATAAATATA [CACACA_site3178],10.3
8,GTCATATATAATTGTTGTACATTTTTATAATTATGT [XGTACX_site8091],9.83
9,TATATATATATGTGTACACATTTGTCAGATTATATA [CACACA_site4813],9.79
10,TATATAAATAGACACACACACACATATAAATAAATA [CACACA_site7855],10.7
11,TACGCGAAATGAATATGTACATATATGAGGGCATAT [XGTACX_site4293],9.75
12,AATATAAGCAAATACACACACACATATATATATATA [CACACA_site3805],10.7
13,TAAAAGTTGAAGCACACACACAAAAGAAATACAATA [CACACA_site6649],11.3
14,TTATTTATCAAAAAATGTACAAAAATATATAAACAA [XGTACX_site940],9.6
15,AAGTTCAAAATAAATGGTACAGAAGTATATATATCA [XGTACX_site174],9.75
16,AATATATATTAAATATGTACTTATTTTTTGGTTGCT [XGTACX_site3613],9.63
17,TTATACTGTATAGTCGCACACAAAAATATAAAATAT [CACACA_site3869],9.98
18,TTTCATTTTTTTACATGTACGCAAAAGTGTGTAGTT [XGTACX_site6582],9.78
19,TACCCACGTATATATATACACACTAATATACACCCA [CACACA_site9381],9.88
20,ATAATATATATTAATACACACACACCGATATATATA [CACACA_site9261],10.4
21,TAATAAACTTAAAAATGTACATATATTTATTATTAC [XGTACX_site4321],9.61
22,TATAAATTAATGACATGTACATAAAAGTATAGATGT [XGTACX_site6534],9.95
23,AAAAAAAAAAAAAACACACACACACCCAAATACATA [CACACA_site708],10.5
24,TATACATACACATACACACATACACCCATACACATA [CACACA_site1746],10.6
25,CTCATTTTTGTACAGGTGCACTTATCGTTACACTAT,9.93

row,Sequence,gcPBM binding intensity (ln)
1,TAAATCCGCACGCACACACACATATTAATAAAAAAA [CACACA_site7800],10.5
2,AAAAAATACATCAAAAGAAACATATATATATATATA [GTGCAC_negctrl_site719],9.59
3,AACACCCATGGACACACACACATATATATATATATA [CACACA_site5809],10.4
4,TCATTTTACAGATGTGCATGTGAATCAATCTATTTA [TGCATGCA_site787],9.56
5,AATAGTAAAAGATATACACACACCAAAAAATAGAAT [CACACA_site2289],11.6
6,TACACCCACCCACATACACACACATACACATATATA [CACACA_site8503],10.8
7,AAAAATTTGGCATACACACACACACCCACACCCACA [CACACA_site587],10.4
8,ATACACAAAATTATTAAATCAATAAATATATGGTTT [CACACA_negctrl_site353],9.57
9,CACATACACATACAAACACACATTATATATATATAT [CACACA_site8460],10.4
10,TTTTTTTTTTTGGTTACACACATTTGTATATTCTCA [CACACA_site134],9.89
11,AAAAAAAACAGACACACACACATAAATATATATAAA [CACACA_site148],10.4
12,TATATATATATAGACACACACACACCCATATATATA [CACACA_site4117],10.9
13,CACACGCACGAACACACACACACACGCACGCACATA [CACACA_site6305],10.7
14,ATAAATAAAAAACACACACACACACCCAAAAAAAAA [CACACA_site2624],10.7
15,TAGAAAAAATAAAATAGTACACATCCAAAAAAAAAA [XGTACX_site7829],9.71
16,AGAGCATAATAAAACACACACATACATACATATATA [CACACA_site935],10.3
17,TTATAGAGCTTATTCACACATACATATGTATTTATA [CACACA_site5775],9.87
18,TATTTATTGTGATACTTATATTACTTAATGATTAAA [CACACA_negctrl_site676],9.41
19,CGCACAAAAATATACACACACACATATATATTTATT [CACACA_site3645],10.4
20,CACACTTTATAATGTTGTACGATACATTATACCAAA [XGTACX_site941],9.67
21,CATACATACAAACACACACACACACCCATATATATA [CACACA_site2918],11.1
22,ATGAATAATTAATGATGTACTTAAAAAAAAAAATAT [XGTACX_site6346],9.53
23,TAAACACCCATACATACACACATACATACACCCATA [CACACA_site5125],10
24,AAAATAATTTTATAGTTGCACTATATCGTATACAAT,9.71
25,GATAAATTAAGACACACACACATATATTTATTTATA [CACACA_site7789],11.2
